The list is not random: actives were taken first. Their share in the collection is about 1.3%.
eLon inh: inhibitors of E. coli Lon protease; hit rate 0.42% among 360,000; purified E. coli Lon protease, fluorescence polarization; AID 602123; P0A9M0; inhibition, % at 7.94 µM; in the data active = inhibition above about 13%, passing the limit was not always enough;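 note: 0% = enzyme with probe and DMSO and 100% = no enzyme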
Target sequence (P0A9M0 whole entry, looked up): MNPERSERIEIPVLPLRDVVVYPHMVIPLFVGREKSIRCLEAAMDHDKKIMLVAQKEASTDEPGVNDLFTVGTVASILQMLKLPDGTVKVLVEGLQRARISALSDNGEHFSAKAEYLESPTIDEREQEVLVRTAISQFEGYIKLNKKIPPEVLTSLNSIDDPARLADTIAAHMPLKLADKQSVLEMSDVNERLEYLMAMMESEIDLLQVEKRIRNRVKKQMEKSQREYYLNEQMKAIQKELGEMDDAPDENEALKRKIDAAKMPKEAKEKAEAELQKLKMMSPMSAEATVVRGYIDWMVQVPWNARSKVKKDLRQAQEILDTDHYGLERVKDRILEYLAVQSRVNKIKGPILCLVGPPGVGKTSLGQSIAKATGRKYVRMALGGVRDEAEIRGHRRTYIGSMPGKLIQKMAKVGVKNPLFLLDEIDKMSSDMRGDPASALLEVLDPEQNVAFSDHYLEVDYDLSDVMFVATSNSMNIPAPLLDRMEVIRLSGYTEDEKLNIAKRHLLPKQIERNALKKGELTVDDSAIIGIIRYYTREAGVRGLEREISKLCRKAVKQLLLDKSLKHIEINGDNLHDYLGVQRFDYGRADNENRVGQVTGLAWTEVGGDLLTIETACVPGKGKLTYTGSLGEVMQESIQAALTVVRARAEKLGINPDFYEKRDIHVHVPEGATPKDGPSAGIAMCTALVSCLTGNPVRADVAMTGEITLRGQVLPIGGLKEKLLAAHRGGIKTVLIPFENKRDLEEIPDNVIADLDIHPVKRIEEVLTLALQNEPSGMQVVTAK
PKA-R2B act: PKA-R2B complex activation; P22694+P31323; PKA-R2B holoenzyme dissociation, Cy5-IP20 fluorescence polarization; R2B truncated from residue 108, S112A mutant; 0% DMSO only, 100% 113 µM cGMP; activation, % at 11.4 µM; hit rate 0.079% among 340,000;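 active = activation above a cutoff set at the mean over all compounds plus 3 SD, cut at about 18% in these data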;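 note: higher means more holoenzyme dissociation and a rise in polarization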
PKA-R1A act: PKA-R1A complex activation; hit rate 0.083% among 340,000; AID 504707; PKA-R1A dissociation, Cy5-IP20 fluorescence polarization; scaled: DMSO 0%, 113 µM cGMP 100%; P00514+P68181; activation, % at 11.4 µM;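 active = percent activation above the mean of all tested compounds plus 3 SD, cut at about 19% in these data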;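 note: higher means more PKAc released from R1A so a rise in polarization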
IDE cell inh: cellular human IDE inhibition; P14735; HEK cells, FAbetaB cleavage, fluorescence polarization; inhibition, % at 5.59 µM; hit rate 0.41% among 320,000; AID 434962;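 active = percent inhibition above the average of all tested compounds plus 3 SD, set per screening campaign, cut at about 16% in these data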;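 note: IDE supplied by intact live HEK cells; FP after avidin binding of uncleaved biotin substrate so inhibition keeps polarization high; 0% = DMSO wells and 100% = 60 µM reference IDE inhibitor Ii1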
IDE cell activ: boosts human insulin-degrading enzyme activity in HEK cells; P14735; FAbeta-B cleavage, fluorescence polarization; 0% vehicle, 100% cell-free pure enzyme wells; activation, % at 5.96 µM; hit rate 0.073% among 340,000;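 active = activation above the mean of all tested compounds plus 3 SD, set per screening campaign, cut at about 17% in these data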
Rin1 Abl inh: human Rin1-Abl interaction inhibition; P00519+Q13671; TR-FRET Rin1/Abl binding, biochemical; inhibition, % at 7.35 µM; hit rate 0.4% among 360,000; AID 588664; in the data active = inhibition above about 5%, passing the limit was not always enough
IDE inh confirm: cellular human IDE inhibition, confirmation; shares compounds with IDE cell inh; HEK cells, FAbetaB cleavage, fluorescence polarization; hit rate 51% among 1,200; inhibition, % at 5.59 µM; AID 435028;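 active = mean inhibition across triplicate wells above the cutoff set by the earlier primary insulin-degrading enzyme screen, cut at about 16% in these data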;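 note: 0% = DMSO wells and 100% = 60 µM reference IDE inhibitor Ii1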
HEK cytotox: counter-screen for IDE inhibitors: cytotoxicity in HEK cells. hit rate 28% among 1,200. AID 449730. HEK293 cytotoxicity, ATP luminescence. shares compounds with IDE cell inh. inhibition, % at 5.59 µM; in the data active = inhibition above about 22%;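 note: 0% = vehicle wells and 100% = reference cytotoxic drug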
IDE FP artifact: fluorescent artifact in IDE inhibitor FP assay; FP counterscreen for fluorescent artifacts, IDE probe project; IC50, µM; 30 tested, under 10 active; AID 588718; shares compounds with IDE cell inh; call rule not given here
Starred values were filed as active, the others as inactive; i = inactive; · = no result shown.

SMILES	eLon inh	PKA-R2B act	PKA-R1A act	IDE cell inh	IDE cell activ	Rin1 Abl inh	IDE inh confirm	HEK cytotox	others
Cc1sc2ncnc(SCC(=O)NC(=O)c3cccn3C)c2c1C	-22.2	-7.2	-4.5	19.2*	-10.8	-9.9	2.5	17.7
CCc1ccc(NC(=O)N2CCN(C(=O)C3CCCO3)CC2)cc1 (stereo unspecified)	-9.2	0.9	-9.4	-3.2	3.8	4.8	·	·
N=c1ccn(CC(=O)c2ccc(-c3ccccc3)cc2)cc1	0.4	-0.6	-11.1	43.1*	-26.9	2.2	11.0	88.4*
CCOC(=O)C(CC)Sc1nc2c(cnn2-c2ccccc2)c(=O)[nH]1 (stereo unspecified)	-2.6	-2.4	1.2	0.6	1.8	-1.1	·	·
COc1ccc(C(=O)N/N=C/c2sc3ccccc3c2O)cc1	-391.7	1.5	8.3	17.3*	-26.7	-4.0	32.8*	86.7*
Cc1c(OCC(=O)N2CCC[C@@H]2C(=O)O)ccc2c3c(c(=O)oc12)CCC3	5.8	-2.5	-19.5	8.8	1.4	-1.8	·	·
S=C1NC(c2ccccc2)=NCN1c1ccccc1	-4.2	-10.6	-3.1	-0.3	4.5	0.7	·	·
O=C(OCCN1C(=O)c2cccc3c(N4CCOCC4)ccc(c23)C1=O)c1cccc(Cl)c1	·	·	·	91.2*	·	·	81.2*	38.3*
O=C(C[C@@H]1C/C=C\CCCC(=O)OC[C@@H]2CCCN2C1=O)N[C@@H](CO)Cc1ccccc1	0.2	-7.3	-11.4	-3.1	5.2	2.0	·	·
CCN1C(=O)/C(=C/C=C2/SCCN2C)SC1=S	-471.6	1.8	-14.5	26.5*	-44.1	-13.2	68.9*	21.4
O=C(C1=C[C@H](C2CCCCC2)C[C@H](OCc2ccc(CO)cc2)O1)N1CCN(Cc2ccccc2)CC1	10.4	-5.3	-10.2	7.3	0.0	3.5	·	·
O=C(O)CCCCCCCCCCC1CCC(O)C1O (stereo unspecified)	0.4	0.9	-1.6	·	0.0	-0.1	·	·
O=C(OCCN1C(=O)c2ccccc2C1=O)c1cc(S(=O)(=O)N2CCOCC2)ccc1Cl	7.8	-7.8	-11.3	1.5	2.2	-0.9	·	·
CCOC(=O)c1c(C)oc2ccc(O)cc12	-2.7	-10.0	-3.5	-0.4	-0.6	1.5	·	·
O=c1c2ccccc2sn1-c1cc(S(=O)(=O)N2CCOCC2)ccc1N1CCOCC1	6.3	-1.8	-9.4	58.5*	-32.2	1.9	59.1*	17.1	IDE FP artifact=>54.7
Fc1ccccc1/C=N/n1cc(-c2ccccc2)[nH]c1=S	-12.4	-6.9	-5.5	1.9	-1.6	3.5	·	·
Cc1ccc2nc(NC(=O)CSc3nc4c(c(=O)n3C)SC(C)C4)sc2c1 (stereo unspecified)	-8.2	-3.6	1.1	24.6*	-21.4	-1.6	11.8	20.3
Cc1cc(N2CCCC2)ccc1/C=C1\NC(=S)N(C)C1=O	-336.4	-0.8	-3.3	79.2*	-118.6	-8.4	115.7*	16.0
CCOc1cc(/C=C2\SC(=S)N(C(C(=O)O)c3ccccc3)C2=O)ccc1O (stereo unspecified)	-133.1	-1.8	2.0	67.8*	-113.8	1.2	139.8*	11.4
COc1ccc(N=Cc2ccccc2O)cc1	-9.7	-4.3	-2.3	·	3.3	2.1	·	·
CCOC(=O)C1CCCN(C2=NC(=O)/C(=C/c3ccc(O)c(OC)c3)S2)C1 (stereo unspecified)	-278.1	4.5	-1.9	25.0*	-27.8	-2.7	75.4*	14.6
O=C(O)c1ccc2c(c1)CCC2	2.2	·	·	-1.3	·	1.9	·	·
Cc1c(C)c2ccc(OCC(=O)N3CCC[C@@H]3C(=O)O)c(C)c2oc1=O	1.1	0.3	6.2	17.2*	4.6	-0.4	1.7	15.0
COc1cc(/C=C2/CC/C(=C/c3ccc(O)c(OC)c3)C2=O)ccc1O	-137.0	3.1	-12.1	24.2*	-17.4	2.3	35.5*	31.9*
CC1CCCC(NC(=O)COC(=O)[C@@H](NC(=O)c2ccc(F)cc2)C(C)C)C1C (stereo partly specified)	1.6	-2.2	-7.2	0.2	5.5	2.9	·	·
SMILES	eLon inh	PKA-R2B act	PKA-R1A act	IDE cell inh	IDE cell activ	Rin1 Abl inh	IDE inh confirm	HEK cytotox	others
Cn1c(SCC(=O)Nc2ccc3nc(SCC(=O)N4CCCC4)sc3c2)nnc1-c1ccccc1	·	·	·	21.4*	·	·	14.1	10.1
Cc1cccc(N2CCN(C(=O)CCCn3c(=O)c4cccn4c4cccnc43)CC2)c1C	14.7	-3.8	-12.6	25.2*	-10.9	3.4	6.9	23.4*
COc1ccc([N+](=O)[O-])cc1/C=N/NC(=O)/C(=C\c1cccs1)NC(=O)c1ccccc1	5.2	-1.1	4.8	28.2*	-3.7	-1.1	14.4	8.1
Cc1cccc2cc3c(nc12)-c1ccccc1C3=O	4.8	-10.2	-11.0	-1.6	-2.0	-3.7	·	·
CCOC(=O)c1[nH]c2c(OCC)nc(OCC)nc2c1Br	-13.5	5.0	8.4	·	-0.6	-0.3	·	·
COc1ccc(C2C(C(C)=O)=C(C)N=c3s/c(=C\c4cc(C)n(C)c4C)c(=O)n32)c(OC)c1 (stereo unspecified)	i	-2.6	-4.2	116.2*	-38.5	-0.9	25.9*	9.9
COc1ccc(C(C)(NC(C)=O)c2nc(-c3cccc(C#N)c3)cs2)cc1 (stereo unspecified)	-14.0	·	·	·	·	2.7	·	·
CCCCN1C(=O)C2Cc3c([nH]c4ccccc34)CN2C1=S (stereo unspecified)	-67.2	-14.3	0.9	30.3*	-33.3	-4.0	93.8*	12.9
Cc1c(C(=O)Nc2cc(S(=O)(=O)N3CCOCC3)ccc2N2CCN(C)CC2)oc2ccccc12	6.0	-10.0	3.9	7.0	3.8	0.1	·	·
O=C(C1=C[C@@H](C2CCCCC2)C[C@@H](OCc2ccc(CO)cc2)O1)N1CCN(Cc2ccccc2)CC1	-3.0	-5.0	-3.7	18.7*	-11.5	0.6	5.5	14.9
O=C(OCCN1C(=O)c2cccc3c(N4CCOCC4)ccc(c23)C1=O)c1ccccc1Cl	-192.2	4.0	-10.8	112.7*	-100.9	-4.4	96.2*	49.5*
COc1ccc(N=Cc2oc3ccc4ccccc4c3c2O)cc1	-128.6	-3.6	-3.7	18.4*	-27.5	-2.1	29.2*	5.3
Cc1ccc2c(c1)c1ncnc(N3CCOCC3)c1n2C	-5.9	9.8	-11.2	17.0*	-23.5	-5.2	12.1	9.9
CCN1C(=O)/C(=C/C=C2/Sc3ccccc3N2CCO)SC1=S	-136.7	-6.6	7.8	20.1*	-16.6	-2.7	19.2*	19.8
COc1ccc(NC(=O)CSc2nc3[nH]ncc3c(=O)n2-c2ccccc2OC)cc1OC	1.3	-6.1	-7.2	20.8*	-19.3	2.6	·	·
COCCCn1c(=NC(=O)c2ccccc2)c(C#N)cc2c(=O)n3cccc(C)c3nc21	84.3*	10.1	11.3	4.5	7.1	-0.5	·	·
CCOc1ccc(NC(=O)N2CCC(c3nc4ccccc4o3)CC2)cc1	-6.2	-6.0	-14.5	-1.9	0.7	2.2	·	·
